Activity calls are given as the source filed them.
Columns and labels:
[1] = compound effects on lung adenocarcinoma cell viability – A549, calcein-AM fluorescence, 48 h, basal, profiling panel (AID 1162); conditions: higher = more signal
[2] = compound effects on differentiated 3T3-L1 adipocyte viability – cell-based, 3T3-L1 adipocytes, calcein-AM fluorescence, 48 h, basal, profiling panel (AID 1163); conditions: 3T3-L1 adipocytes viability, higher = more signal
[3] = compound effects on hepatocellular carcinoma cell viability – HepG2, calcein-AM fluorescence, 48 h, basal, profiling panel (AID 1164); conditions: higher = more signal
[4] = compound effects on multiple myeloma cell viability – MM1S, calcein-AM fluorescence, 48 h, basal, profiling panel (AID 1165); conditions: higher = more signal
[5] = calcein-AM signal in unstimulated myeloma cells – cell-based, calcein-AM fluorescence, 48 h, PK04 Diversity Set, profiling panel (AID 1166); conditions: RPMI8226 myeloma viability, higher = more signal;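 further: cells grown under basal conditions without added stimulus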
[6] = JC-1 mitochondrial signal, unstimulated HepG2 cells – cell-based, JC-1 fluorescence, 24 h, 100 nL compound, profiling panel (AID 1167); conditions: HepG2 mitochondrial potential, higher = more signal
[7] = JC-1 mitochondrial signal, unstimulated adipocytes – cell-based, JC-1 fluorescence, 3T3-L1 adipocytes, 24 h, 100 nL compound, profiling panel (AID 1168); conditions: JC-1 mitochondrial fluorescence, higher = more signal, called active from +8 up or from −8 down
[8] = JC-1 mitochondrial signal, unstimulated myeloma cells – cell-based, JC-1 fluorescence, RPMI8226, 24 h, 100 nL compound, profiling panel (AID 1169); conditions: JC-1 mitochondrial potential fluorescence, higher = more signal
[9] = JC-1 mitochondrial signal, unstimulated MM1S myeloma – cell-based, JC-1 fluorescence, 24 h, 100 nL compound, profiling panel (AID 1170); conditions: MM1S mitochondrial potential, higher = more signal
[10] = resazurin metabolic signal in A549 cells – cell-based, resazurin fluorescence, 24 h, PK04 Diversity Set, profiling panel (AID 1171); conditions: A549 viability, higher = more signal, called active from +8 up or from −8 down
Further: test concentration not given here.

| Structure (SMILES) | z-score [1] | z-score [2] | z-score [3] | z-score [4] | z-score [5] | z-score [6] | z-score [7] | z-score [8] | z-score [9] | z-score [10] |
| --- | --- | --- | --- | --- | --- | --- | --- | --- | --- | --- |
| CCCCC#C[C@@H]1C=C[C@H](OC(C)=O)[C@@H](COC(C)=O)O1 | -0.0464 | -0.515 | -1.14 | -3.37 | -3.02 | -1.24 | 0.378 (inactive) | -0.746 | -2.22 | 0.451 (inactive) |
| CC(=O)OC[C@H]1OC(ON=CC[C@@H]2C=C[C@H](OC(C)=O)[C@@H](COC(C)=O)O2)[C@H](OC(C)=O)[C@@H](OC(C)=O)[C@@H]1OC(C)=O (stereo not given in full) | -0.49 | -0.403 | -1.12 | -0.092 | -0.878 | 0.0783 | -2.76 (inactive) | -0.796 | 0.23 | 0.103 (inactive) |
| O=C1[C@H]2[C@H]3[C@H](O)[C@H](O)CC(=NOC[C@@H](O)COCc4ccco4)[C@H]3CC[C@H]2C(=O)N1C[C@@H]1CCCO1 | -0.0501 | -1.11 | -1.22 | 0.313 | -0.907 | -0.809 | -0.605 (inactive) | -0.271 | -0.278 | 0.622 (inactive) |
| CC1O[C@H]2C3=C(C(=O)[C@@H]4O[C@@H]4[C@H]3O)[C@@H]1C1[C@@H](C)OC=C3[C@H](O)C4O[C@@H]4C(=NOCc4ccccc4)[C@]312 (stereo not given in full) | -0.434 | 0.145 | -1.65 | -3.58 | -3.71 | -2.66 | 0.435 (inactive) | -0.856 | -2.28 | -0.989 (inactive) |
| COC(=O)[C@H]1[C@@H](O)[C@@]2(O)c3ccccc3O[C@@]2(c2ccccc2)[C@@H]1c1ccccc1 | -0.895 | -0.535 | -2.85 | -2.81 | -3.1 | -1.85 | -0.144 (inactive) | -0.231 | -0.341 | -0.146 (inactive) |
| CSCC[C@@H]1NC(=O)CC=C[C@@H](C)COC(=O)[C@@H](C)COC1=O | 0.63 | 0.115 | 1.47 | 0.269 | 0.341 | 0.852 | 0.0903 (inactive) | -0.994 | -0.122 | 0.377 (inactive) |
| COc1ccc(O[C@H]2C=C[C@@H](c3ccccc3)O[C@@H]2CON=C(C)CCN2CCc3nc(-c4ccccc4)c(-c4ccccc4)cc3C2)cc1 | 0.437 | 0.133 | 0.59 | -1.65 | -0.439 | 4.95 | -1.39 (inactive) | 0.965 | -0.214 | 0.621 (inactive) |
| CC(C)(C)N1C(=O)[C@H]2[C@H]3[C@H](O)[C@H](O)CC(=O)[C@H]3CC[C@H]2C1=O | -0.568 | 0.372 | 0.258 | -1 | -0.27 | 0.192 | -0.445 (inactive) | 0.651 | -0.512 | -0.644 (inactive) |
| CC(C)=CCCC(C)=CCON=C1C[C@@H](O)[C@@H](O)[C@@H]2[C@@H]3C(=O)N(c4ccc(F)cc4F)C(=O)[C@@H]3CC[C@H]12 | -1.39 | 0.719 | 0.0201 | -3.06 | 0.579 | -2.26 | 0.866 (inactive) | -0.786 | -1.55 | 0.619 (inactive) |
| Cn1c(=O)n2n(c1=O)[C@H]1[C@H](O)[C@@H]3O[C@@H]3C(=O)[C@H]1CC2 | 0.365 | -0.137 | 0.902 | -0.382 | 0.308 | 0.45 | 0.194 (inactive) | 0.731 | 0.0623 | -0.495 (inactive) |
| O=C1C2=CC[C@H]3C(=O)N(c4cccc(Oc5ccccc5)c4)C(=O)[C@H]3[C@H]2[C@H](O)[C@@H]2O[C@H]12 | -1.07 | -0.0208 | -3.98 | -3.09 | -3.84 | -0.778 | -0.298 (inactive) | -1.05 | -3.02 | -1.35 (inactive) |
| O=C1[C@H]2[C@H]3[C@H](O)[C@H](O)CC(=NOCc4ccccc4)[C@@H]3CC[C@H]2C(=O)N1Cc1ccc2c(c1)OCO2 | -0.152 | -0.121 | -0.937 | 0.266 | -2.81 | -0.335 | 0.17 (inactive) | -0.234 | -0.0728 | 0.688 (inactive) |
| COC(=O)[C@H](C)NC(=O)CCC1CC(OC(=O)NCc2ccc3c(c2)OCO3)CC2(CCCC(COC(=O)NCC(c3ccccc3)c3ccccc3)O2)O1 (stereo not given in full) | -0.641 | 0.155 | -2.9 | -3.53 | -3.99 | -1.01 | -0.013 (inactive) | -0.0228 | -0.794 | 1.76 (inactive) |
| COc1ccc(O[C@H]2C=C[C@@H](c3ccccc3)O[C@@H]2COC(=O)CCC(C)=NO[C@@H]2O[C@H](COC(C)=O)[C@@H](OC(C)=O)[C@H](OC(C)=O)[C@H]2OC(C)=O)cc1 | -0.502 | 0.0711 | -0.574 | -0.794 | -0.433 | -1.05 | -0.882 (inactive) | 0.722 | -0.375 | 0.363 (inactive) |
| O=C1C[C@@H](O)[C@@H](O)[C@@H]2[C@@H]3C(=O)N(Cc4ccccc4)C(=O)[C@@H]3CC[C@@H]12 | 0.249 | -0.118 | 0.208 | 0.0158 | -0.499 | -0.229 | 0.377 (inactive) | 0.139 | 0.431 | 1.11 (inactive) |
| CCc1cc2c(nc1CC)CCN(CCC(C)=NO[C@H](C)c1cn([C@H](CO)Cc3ccccc3)nn1)C2 | 0.449 | 1.22 | 0.405 | 0.341 | -0.905 | 0.551 | -1.37 (inactive) | -0.664 | 0.105 | -0.285 (inactive) |
| CO[C@H]1COC(=O)CC=C[C@@H](C)[C@H](NS(=O)(=O)c2ccc(C)cc2)COC(=O)CCC[C@@H]1C | 0.379 | 1.15 | -0.179 | 0.339 | 0.229 | -0.3 | -0.134 (inactive) | 0.112 | -0.58 | 0.478 (inactive) |
| CO[C@H]1COC(=O)[C@@H](C)COC(=O)[C@@H](OCc2ccccc2)C=C[C@@H]1C | -0.162 | -0.197 | 0.373 | -0.112 | 0.473 | 0.485 | 0.531 (inactive) | 0.458 | 0.0911 | 0.39 (inactive) |
| CC(C)CCN1CCc2nc(COc3ccccc3)c3c(c2C1)CO[C@@H](C)C3 | -0.304 | -0.225 | 0.665 | 0.246 | -0.396 | 1.66 | -0.000112 (inactive) | -0.724 | 1.09 | -0.0622 (inactive) |
| O=c1n(Cc2cc3c(cc2Cl)OCO3)c(=O)n2n1CC[C@@H]1C(=NOC[C@@H](O)COCc3ccco3)[C@H]3O[C@H]3[C@@H](O)[C@@H]12 | -0.158 | -0.322 | 0.105 | 0.0423 | -0.552 | -0.611 | -1.6 (inactive) | 0.0236 | -0.211 | -0.127 (inactive) |
| COc1ccc(O[C@H]2C=C[C@@H](c3ccccc3)O[C@@H]2CON=C(C)CCC(=O)OC[C@H]2O[C@H](c3ccccc3)C=C[C@@H]2Oc2ccc(OC)cc2)cc1 | -0.094 | -0.603 | -0.144 | -1.44 | -0.31 | 1.08 | 0.244 (inactive) | 0.534 | -0.492 | 0.305 (inactive) |
| CCOC(=O)[C@H](CC(C)C)NC(=O)CCC1CC(OC(=O)NCc2cccc3ccccc23)CC2(CCCC(COC(=O)NCCC(C)C)O2)O1 (stereo not given in full) | 2.25 | 0.944 | 0.312 | -3.2 | -1.05 | 0.162 | 0.199 (inactive) | -0.17 | -1.27 | 0.169 (inactive) |
| CO[C@H]1COC(=O)CCC[C@@H](C)[C@H](OC)COC(=O)[C@@H](C)NC(=O)CC=C[C@@H]1C | -0.682 | 1.07 | -0.796 | 0.0819 | -1.04 | 1.95 | 1.34 (inactive) | 0.246 | -0.754 | 1.02 (inactive) |
| CCCCC#C[C@@H]1C=C[C@H](Oc2ccc(C(=O)OC)cc2)[C@@H](COC(=O)OCC)O1 | -1.07 | 0.416 | -3.26 | -3.56 | -3.46 | -0.918 | 0.281 (inactive) | -0.614 | -1.95 | 0.313 (inactive) |
| CCOC(=O)[C@H](Cc1ccccc1)NC(=O)CCC1CC(OC(=O)NCCc2ccc(F)cc2)CC2(CCCC(COC(=O)NCc3ccccc3)O2)O1 (stereo not given in full) | 0.199 | -0.765 | -0.12 | 0.399 | -0.816 | 0.968 | 0.509 (inactive) | -0.191 | -0.266 | 0.56 (inactive) |
| COC(=O)CC=C[C@@H](C)[C@@H](C=NO[C@@H](C)c1cn([C@H](CO)Cc2ccccc2)nn1)OC | 0.52 | 1.03 | 0.656 | 0.354 | -0.609 | 0.341 | 1.08 (inactive) | 0.0532 | 0.723 | -0.493 (inactive) |
| CO[C@H]1COC(=O)CC=C[C@H](C)COC(=O)[C@@H](C)NC(=O)CC=C[C@@H]1C | -0.752 | 0.197 | -1.46 | 0.735 | -1.5 | 0.187 | -0.546 (inactive) | -0.111 | -0.609 | 0.0702 (inactive) |
| C=Cc1ccc([C@H]2N[C@H](C(=O)O)CC[C@@H]2C)cc1 | -0.241 | -0.173 | 0.453 | -0.568 | -1.15 | 0.547 | 0.0233 (inactive) | 0.239 | 0.43 | -0.439 (inactive) |
